Screens as filed in PubChem.
An excerpt weighted towards active compounds, which were near 32% of everything screened.
PostGolgi ctrl – growth inhibition of yeast control strain, primary screen, counter-screen for post-Golgi transport modulator project; 98,000 tested, 5% active; efflux-deficient yeast background strain, growth absorbance A615, 16 h; inhibition, % at 10 µM; AID 738, 2007
CYP2C9 activ – human CYP2C9 activators, primary screen, biochemical, luminescence. Cytochrome P450 2C9 (Homo sapiens), P11712. recombinant CYP2C9, luciferin-H conversion; active compounds read high; factor 1 = untreated enzyme, 0 = blocked. activation factor at 5 µM. 96,000 tested, 1.4% active. AID 1024, 2008;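 active = activation factor of 2 or more for CYP2C9 at a 5 µM dose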;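 also: 0 = sulfaphenazole-blocked wells and 1 = vehicle-only wells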
Target sequence (P11712 whole entry, looked up): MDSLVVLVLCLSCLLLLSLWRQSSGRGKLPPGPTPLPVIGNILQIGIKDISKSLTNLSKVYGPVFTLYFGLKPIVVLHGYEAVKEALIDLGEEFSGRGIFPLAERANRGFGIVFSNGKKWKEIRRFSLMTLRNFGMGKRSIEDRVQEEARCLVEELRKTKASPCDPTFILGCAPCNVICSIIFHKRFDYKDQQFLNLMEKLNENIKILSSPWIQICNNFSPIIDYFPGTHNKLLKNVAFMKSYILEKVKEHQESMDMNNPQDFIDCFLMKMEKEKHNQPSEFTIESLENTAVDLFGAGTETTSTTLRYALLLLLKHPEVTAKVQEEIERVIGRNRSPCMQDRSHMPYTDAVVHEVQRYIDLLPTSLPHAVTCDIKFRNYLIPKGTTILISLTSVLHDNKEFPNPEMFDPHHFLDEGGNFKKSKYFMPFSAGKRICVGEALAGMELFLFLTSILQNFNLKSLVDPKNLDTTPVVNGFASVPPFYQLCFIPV
CYP2C9 inhib – blockers of cytochrome P450 2C9 activity – biochemical, luminescence, ADME assay, primary screen | 96,000 tested, 20% active | inhibition, % at 5 µM | CYP2C9 Supersomes, luciferin-H conversion | P11712;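 active = blocking of liver enzyme CYP2C9 beyond about 50% at 5 µM, limit read from the data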
CYP2C19 inhib – blockers of cytochrome P450 2C19 activity – biochemical, luminescence, ADME assay, primary screen. CYP2C19 Supersomes, luciferin-H EGE luminescence, 30 min. inhibition, % at 5 µM. 96,000 tested, 21% active. AID 778, 2007;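 active = CYP2C19 inhibition above a set limit at 5 µM in the primary screen, cut at about 50% in these data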;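 also: plate controls were negative control wells for no effect and 2.5 mM tranylcypromine positive control for full effect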
PostGolgi yeast – phenotypic screen on post-Golgi transport, primary screen | inhibition, % at 10 µM | post-Golgi transport phenotypic cell assay | 98,000 tested, 0.9% active;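 also: yeast cells grown in 1536-well plates; yeast grown about 18 h at 30C before absorbance read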
CYP2C19 activ – human CYP2C19 activators, primary screen, biochemical, luminescence; Cytochrome P450 2C19 (Homo sapiens), P33261; recombinant CYP2C19, luciferin-H EGE luminescence; active compounds read high; 0 = fully inhibited enzyme, 1 = untreated enzyme; activation factor at 5 µM; 96,000 tested, under 10 active; AID 1025, 2008;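 active = activation factor of at least 2 at 5 µM in the primary screen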;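 also: 0 = wells with 2.5 mM tranylcypromine and 1 = vehicle-only wells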
Starred values were filed as active, the others as inactive; . = no result shown. Rule as the data show it, unless noted: active = inhibition above about 30%; inactive = the rest.

SMILES	PostGolgi ctrl	CYP2C9 activ	CYP2C9 inhib	CYP2C19 inhib	PostGolgi yeast	CYP2C19 activ
Clc1ccc(CSc2nnc(-c3ccncc3)o2)cc1	0	0.2	82*	92*	2	0.1
Cc1nc(-c2ccc(NS(C)(=O)=O)cc2)cs1	-4	1	3	-11	9	1.1
Cc1cc(C(=O)NCc2ccc(C(=O)O)o2)c(C)o1	3	1	5	0	-1	1
CCCCc1nc2sc3c(SCC(=O)NCc4ccco4)ncnc3c2c2c1CCC2	0	0.2	82*	58*	-6	0.4
COc1cc(NC(=O)C2CCCN2S(=O)(=O)c2cccc3cccnc23)cc(OC)c1OC (configuration not stated)	-2	0.2	83*	-1	-15	1
CCc1ccc(-c2nc(CS(=O)CC(=O)NCc3cccnc3)c(C)o2)cc1 (configuration not stated)	4	0.3	70*	15	14	0.8
O=C(c1nc2ccccc2s1)N1CCN(c2ccccn2)CC1	11	0.9	5	27	-2	0.7
CCOc1ccc(-c2cc(CCCC(=O)NCc3ccc(C)cc3)no2)cc1	6	0.5	53*	36	3	0.6
CCOC(=O)c1cnn(-c2nc3sc4c(c3c(=O)[nH]2)CCCC4)c1N	.	1.1	-8	-18	.	1.2
O=C(COC(=O)c1cccs1)NCc1ccc2c(c1)OCO2	16	0.3	69*	78*	-11	0.2
Cc1ccc(SCCC(=O)Nc2c(C)n(C)n(-c3ccccc3)c2=O)cc1	1	0.7	32	-6	-3	1.1
Cc1cccc(OCc2nnc(SCC(=O)c3cccs3)n2C)c1C	8	0.5	53*	78*	-3	0.2
N#CC1=C(N)Oc2n[nH]c(-c3ccncc3)c2C1c1ccsc1 (configuration not stated)	-1	0.1	89*	46	-13	0.5
CC(C)Oc1nnnn1-c1ccccc1	-6	0.4	63*	39	17	0.6
COc1cccc(C2CC(=O)NC(SC)=C2C#N)c1 (configuration not stated)	3	0.4	62*	64*	-8	0.4
C/C(=C\c1ccccc1)CN(C)CCN(C)C	4	1.3	-28	-10	0	1.1
CCCNC1=C(C)C(=O)CC1	0	1.1	-11	6	-10	0.9
CCOC(=O)c1c(/N=C/N(C)C)sc(C(=O)OC)c1C	13	0.5	50	78*	10	0.2
COC(=O)C1=C(C)NC(=O)NC1C1CC=CCC1 (configuration not stated)	8	1.1	-9	4	-6	1
O=P(O)(c1ccc(Cl)cc1)c1ccc(Cl)cc1	3	0.6	44	27	4	0.7
CCNc1nc2[nH]c(=O)c3c(c2s1)OC(N)=C(C#N)C3c1ccc(C)cc1 (configuration not stated)	-3	0.9	13	-2	1	1
CCOC(=O)COc1c(Br)cc(/C=C2\SC(=O)N(CC(=O)N3CCCC3)C2=O)cc1OC	6	0.6	43	19	5	0.8
CCOc1ccc(N(CC(=O)NCc2ccco2)S(=O)(=O)c2ccc(OC)c(OC)c2)cc1	6	0.4	62*	98*	-2	0
CC(C)C(NC(=S)NCc1ccccc1)C(=O)O (configuration not stated)	17	0.7	34	86*	-6	0.1
COc1ccc(-c2cc(-n3c(C(F)(F)F)nc4ccccc43)n(CCC#N)n2)cc1	8	0.3	72*	63*	-11	0.4
SMILES	PostGolgi ctrl	CYP2C9 activ	CYP2C9 inhib	CYP2C19 inhib	PostGolgi yeast	CYP2C19 activ
O=C(c1ccc(Cn2cc(Cl)cn2)o1)N1CCN(Cc2ccc3c(c2)OCO3)CC1	1	0.6	36	40	2	0.6
CCOC(=O)CNC(c1ccccc1)c1cc(Br)ccc1NC(=O)OCC (configuration not stated)	14	0.4	56*	31	3	0.7
O=C(CNS(=O)(=O)c1cccs1)Nc1ccc2c(c1)OCCO2	-3	0.8	19	19	22	0.8
COCCn1c(C)cc(C2=NNC(=Nc3ccccc3F)SC2)c1C	1	0.6	38	53*	2	0.5
Nc1nc(N2CCN(C/C=C/c3ccccc3)CC2)nc2ccccc12	5	0.3	70*	51*	6	0.5
Cc1ccc(S(=O)(=O)Cc2ccc(C(=O)N3CCN(c4cc(C)ccc4C)CC3)o2)cc1	37*	0.9	6	-2	-2	1
CN(C)S(=O)(=O)N(CC(=O)NCc1ccccc1)c1ccccc1	-2	0.8	18	67*	3	0.3
CCCC1CC(c2csc(N)n2)CCO1 (configuration not stated)	-2	0.2	76*	80*	-4	0.2
O=C1C2C3C=CC([C@@H]2C(=O)N1C1CC1)[C@H]1C(=O)N(C2CC2)C(=O)C31 (some centres not stated)	13	1	-1	8	-2	0.9
COCCNC(=O)c1ccccc1NC(=O)C1COc2ccccc2O1 (configuration not stated)	10	0.7	26	19	2	0.8
COC(C(=O)Nc1ccc(F)cc1F)c1ccccc1 (configuration not stated)	4	1	-2	21	-5	0.8
CCOc1ccccc1-c1nc(-c2ccncc2)no1	10	1.4	-37	78*	0	0.2
COc1ccccc1Nc1nc(N)nc(CSc2nnc(C)s2)n1	5	0.8	17	-4	4	1
COc1cccc(C(=O)N(Cc2ccc(N(C)C)cc2)C2CCS(=O)(=O)C2)c1 (configuration not stated)	5	1.1	-6	23	4	0.8
COc1cccc(C=Nc2cc(C)on2)c1O	20	1	4	-6	0	1.1
